For eight compounds, growth results are on record in PubChem BioAssay (NCI).

This is part of a sample that, as a whole, favours compounds with a hit. Of some 83,000 tested, about 20% had one in any assay.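 Treatment: one concentration, 48 hours, 96-well format. Scoring: percent growth, with anything below 10 considered active.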 Unmarked numbers belong to inactive results. The source made the active and inactive calls.

Test systems include NCI-H23 lung; NCI-H226 lung; NCI-H322M lung; HOP-62 NSCLC; NCI-H460 lung; NCI-H522 lung; A549/ATCC NSCLC; 786-0 renal; COLO 205 colon; DU-145 prostate; K-562 leukemia; MALME-3M melanoma; MDA-MB-231 breast; RXF 393 renal; SF-268 CNS; SF-295 CNS; SF-539 CNS; UACC-257 melanoma; M14 melanoma.
Assay in all cases: NCI-60 one-dose screen, 48 h (100 = growth as untreated, 0 = no growth, -100 = all killed)
Common to all, as to details: 10 µM unless noted

With `Nc1nc(-c2cccc([N+](=O)[O-])c2)c(N=Nc2cccc([N+](=O)[O-])c2)s1`, the growth is -25.6% (active) in the assay with NCI-H23 lung; 14.9% in the assay on NCI-H226 lung; 64.6% with NCI-H322M lung; 16.5% with HOP-62 NSCLC; 4.2% (active) with NCI-H460 lung; -12% (active) with NCI-H522 lung. Also, the growth was 17.5% in the assay on A549/ATCC NSCLC; -70.4% (active) with 786-0 renal; 106% in the assay on COLO 205 colon; 56.7% in the assay with DU-145 prostate; 81.9% with K-562 leukemia; 52.4% with MALME-3M melanoma. The growth was 19.5% in the assay with MDA-MB-231 breast; -64.5% (active) with RXF 393 renal; 14.7% with SF-268 CNS; 1.91% (active) with SF-295 CNS; -26.4% (active) in the assay on SF-539 CNS; 88.6% with UACC-257 melanoma. Moreover, the growth in the assay with M14 melanoma was 14.9%.

With `COc1ccc(CCOc2cc3c(cc2OC)CCN(C(=O)NCc2cocn2)C3c2ccc(C)cc2C)cc1` (stereo unspecified), the growth was 11.4% with NCI-H23 lung; 34.3% in the assay with NCI-H226 lung; 46% in the assay with NCI-H322M lung; 8.99% (active) in the assay on HOP-62 NSCLC; 3.64% (active) with NCI-H460 lung; -41.2% (active) with NCI-H522 lung. Besides, the growth was 7.81% (active) in the assay with A549/ATCC NSCLC; 5.15% (active) in the assay on 786-0 renal; -62% (active) with COLO 205 colon; 14.1% in the assay with DU-145 prostate; 10% with K-562 leukemia; 52.2% in the assay on MALME-3M melanoma. Besides, the growth was 20.5% in the assay with MDA-MB-231 breast; 1.12% (active) with RXF 393 renal; 21.2% with SF-268 CNS; 12.8% in the assay with SF-295 CNS; 1.43% (active) in the assay with SF-539 CNS; 38% in the assay on UACC-257 melanoma. Besides, the growth in the assay with M14 melanoma is 11.7%.

On to `COc1cc(OC)c(S(N)(=O)=O)cc1C(=O)/C=C/c1ccc(Cl)cc1`, for which the growth in the assay with NCI-H23 lung is 6.85% (active); with NCI-H226 lung, -26% (active); with NCI-H322M lung it was 16.3%; with HOP-62 NSCLC it was 9.71% (active); in the assay on NCI-H460 lung, -11.2% (active); with NCI-H522 lung, -6.47% (active). In addition, the growth was 6.83% (active) in the assay on A549/ATCC NSCLC; 13.8% in the assay on 786-0 renal; -30% (active) in the assay with COLO 205 colon; 5.02% (active) with DU-145 prostate; 7.15% (active) with K-562 leukemia; 61.4% in the assay on MALME-3M melanoma. Further, the growth in the assay on MDA-MB-231 breast was 11.5%; in the assay on RXF 393 renal, -40.4% (active); with SF-268 CNS, 6.79% (active); with SF-295 CNS, 1.14% (active); in the assay on SF-539 CNS, 0.148% (active); with UACC-257 melanoma, 73.6%. Also, the growth in the assay on M14 melanoma was 19.9%.

Consider `COc1cc(OC)c(/C=C/S(=O)(=O)Cc2ccc(OC)c(NCC(=O)NO)c2)c(OC)c1`, for which the growth is 15.4% in the assay on NCI-H23 lung; 25.6% with NCI-H226 lung; 45.6% with NCI-H322M lung; 20.8% in the assay with HOP-62 NSCLC; 10.8% in the assay with NCI-H460 lung; 3.67% (active) in the assay with NCI-H522 lung. Also, the growth is 22.3% with A549/ATCC NSCLC; 28.1% with 786-0 renal; -67.6% (active) in the assay with COLO 205 colon; 13.8% with DU-145 prostate; 11.6% in the assay with K-562 leukemia; 61.8% in the assay on MALME-3M melanoma. Also, the growth was 25.4% with MDA-MB-231 breast; -0.671% (active) with RXF 393 renal; 31.9% with SF-268 CNS; 6.88% (active) in the assay on SF-295 CNS; -5.59% (active) with SF-539 CNS; 62.4% in the assay on UACC-257 melanoma.

For the compound `COc1ccc(-n2c(SCc3n[nH]c(=S)o3)nc3ccc(Cl)cc3c2=O)cc1`, the growth in the assay on NCI-H23 lung is 99%; with NCI-H226 lung it was 77.6%; with NCI-H322M lung it was 97.6%; with HOP-62 NSCLC it was 97.2%; with NCI-H460 lung it was 103%; with NCI-H522 lung, 87.6%. Further, the growth in the assay with A549/ATCC NSCLC was 97.7%; in the assay with 786-0 renal, 94.1%; with COLO 205 colon it was 114%; in the assay with DU-145 prostate, 96.3%; in the assay on K-562 leukemia it was 99.6%; in the assay on MALME-3M melanoma, 95.3%. Moreover, the growth was 94.6% in the assay on MDA-MB-231 breast; 89.5% with RXF 393 renal; 92.1% in the assay on SF-268 CNS; 97.3% in the assay on SF-295 CNS; 91.5% with SF-539 CNS; 102% in the assay with UACC-257 melanoma. The growth in the assay on M14 melanoma is 112%.

Regarding `Cn1cc(-c2nnc(N)nc2-c2c[nH]c3ccc(F)cc23)c2cc(F)ccc21`, the growth in the assay with NCI-H23 lung was 83%; with NCI-H226 lung, 91.6%; in the assay with NCI-H322M lung it was 74%; with HOP-62 NSCLC it was 58.7%; with NCI-H460 lung it was 30.9%; with NCI-H522 lung, 57.5%. Also, the growth was 82.2% in the assay on A549/ATCC NSCLC; 90% in the assay with 786-0 renal; 84.2% in the assay on COLO 205 colon; 88.2% in the assay with DU-145 prostate; 48.6% in the assay on K-562 leukemia; 77.7% with MALME-3M melanoma. Also, the growth with MDA-MB-231 breast was 78.3%; in the assay with RXF 393 renal, 98.7%; with SF-268 CNS, 74.4%; in the assay with SF-295 CNS it was 59.4%; in the assay on SF-539 CNS it was 95.4%; in the assay with UACC-257 melanoma, 121%. The growth with M14 melanoma was 73.3%.

For the compound `N#Cc1cccc(/C(N)=N/C(N)=N/c2nc3ccccc3s2)c1`, the growth is 27.7% in the assay with NCI-H23 lung; 72% with NCI-H226 lung; 48.5% in the assay with NCI-H322M lung; 45% in the assay with HOP-62 NSCLC; 22% in the assay on NCI-H460 lung; 3.75% (active) in the assay on NCI-H522 lung. For the same compound, the growth was 60.8% in the assay with A549/ATCC NSCLC; 46% in the assay with 786-0 renal; 17.4% in the assay on COLO 205 colon; 17.5% with DU-145 prostate; 12.7% with K-562 leukemia; 59.3% in the assay on MALME-3M melanoma. Further, the growth with MDA-MB-231 breast was 37.3%; in the assay with RXF 393 renal, 13%; with SF-268 CNS, 56.5%; with SF-295 CNS, 1.87% (active); with SF-539 CNS, 4.08% (active); in the assay with UACC-257 melanoma it was 90.6%. Moreover, in the assay with M14 melanoma, the growth was 20.8%.

On to `CN(C)CCN(C)c1ccc2ncc(C#Cc3cncc(C(=O)Nc4ccc(CN5CCN(C)CC5)c(C(F)(F)F)c4)c3)n2n1`, for which the growth in the assay on NCI-H23 lung is -66.4% (active); in the assay with NCI-H226 lung it was 64.3%; with NCI-H322M lung it was 89%; with HOP-62 NSCLC, 33.6%; in the assay on NCI-H460 lung, -76% (active); in the assay on NCI-H522 lung it was 97%. Further, the growth in the assay on A549/ATCC NSCLC was -40.5% (active); in the assay on 786-0 renal it was 90.9%; in the assay on COLO 205 colon, 25.1%; with DU-145 prostate, -59.2% (active); with K-562 leukemia, 3.58% (active); with MALME-3M melanoma, 61.9%. Moreover, the growth in the assay with MDA-MB-231 breast was -53.4% (active); in the assay on RXF 393 renal it was -90.1% (active); with SF-268 CNS, 64.6%; in the assay on SF-295 CNS, 83.8%; with SF-539 CNS, -9.03% (active); in the assay with UACC-257 melanoma, 107%. In addition, the growth with M14 melanoma was -80.8% (active).
